Experimental findings from PubChem BioAssay are described below.

Broadly, the inhibition is the change of the read-out against control, counted positive when it falls.

Experiment [1] is described as follows: inhibitors of TNFa-induced NFkB p65 translocation, primary screen, imaging, HUVEC, MLSMR starter and 10KST1 sets (AID 438).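 Further: compound added about 3h40 before a 20 min TNFalpha stimulation.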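 On inhibition: signal is the nuclear over cytoplasmic p65 intensity ratio per well.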 The conditions noted are these: HUVEC TNFa-induced p65 nuclear translocation; cell count: measured here: nuclei count (cytotoxicity indicator), at 2.08 µM unless noted; inhibition: at 2 µM, stronger effect = higher value unless noted.
The nature of experiment [2]: inhibitors of mutant huntingtin aggregation, primary screen, imaging, exon1htt(103Q)mCFP cells, high-content imaging (AID 483;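 active means visual image review flags a hit and inhibition of aggregation exceeds 20%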;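 further: compound exposure lasted 3 days before fixation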;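 on nuclei count: percent of the per-plate median nuclei count of sample wells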). The conditions noted are these: exon1htt(103Q)mCFP cell line, aggregate imaging, at 2 µM; inhibition of aggregation: stronger effect = higher value; nuclei count: measured here: cell count, toxicity.
A short description of experiment [3]: inhibitors of E-selectin induction by TNFa, primary screen, imaging, HUVEC, immunofluorescence, MLSMR starter and 10KST1 sets (AID 487;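 active means visually confirmed hit in the image check and inhibition above 20%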;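 on inhibition: signal is fraction of cell area covered by stained E-selectin grains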;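 on nuclei count: 100% = median nuclei count of all wells on the same plate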). To be noted: HUVEC TNFalpha-induced E-selectin immunofluorescence imaging, at 2 µM; inhibition: stronger effect = higher value; nuclei count: measured here: cell number, toxicity.
For experiment [4], the target named is Voltage-gated potassium channel subunit beta-2 (Rattus norvegicus) (UniProt P62483). The experiment is described as follows: KvBeta enzyme negative modulators, primary screen, biochemical, NADPH fluorescence (AID 622;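 active means fluorescence slope higher than the sample average by over 3 SD, cut at about -0.22 in these data, passing the limit was not always enough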;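 further: slope of raw intensity against log time taken from 70 to 1610 s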). To be noted: recombinant KvBeta, 4-cyanobenzaldehyde reduction, at 10 µM, stronger effect = higher value.
The target is the same in experiment [5]. In words: KvBeta positive modulators, primary screen, biochemical, NADPH fluorescence (AID 623;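 active means NADPH fluorescence slope more negative than the mean of all samples by about 3 SD, 99.7% confidence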;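 further: fluorescence intensity change per second fitted from 20 to 320 s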). The conditions noted are these: Recombinant KvBeta, NADPH fluorescence decrease slope, 10 min; at 10 µM; stronger effect = lower value.
Experiment [6] addresses Alpha-2C adrenergic receptor (Homo sapiens) (UniProt P18825). In words: modulators of alpha2C/GIRK thallium flux, primary screen, cell-based, HEK293 alpha2C/GIRK1/2 (AID 624;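 active means fluorescence slope after compound addition differing from the mean of all screened samples at 99.7% confidence, in either direction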;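 further: slope of fluorescence ratio to pre-addition baseline per second over 15 to 24 s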). To be noted: thallium flux BTC fluorescence, at 10 µM, actives lie on both sides.
Experiment [7] is described as follows: inhibitors of larval lipid processing in zebrafish, primary screen, whole organism, PED6 fluorescence, gall bladder and intestine (AID 686;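 active means a full or partial loss of lipid-probe fluorescence in the fish gall bladder, intestine or both, judged by eye; inactive means no fluorescence loss, or compound toxic to the fish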;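 further: larvae 5 to 7 days old with five fish per well; signal comes from phospholipase A2 cleavage of quenched PED6 carried via bile; overnight exposure to compound and PED6 before scoring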). To be noted: Zebrafish larvae PED6 lipid processing, fluorescence scoring.
Experiment [8] can be described thus: inhibitors of Sendai virus-induced IRF3 signaling, primary screen, TLR/RLR signaling modifier project, cell-based, Sendai virus stimulus, luciferase, 10K MLSCN set (AID 602276;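 active means inhibition at or above 50% at 10 µM; inactive means inhibition below 50%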;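 further: firefly luciferase from ISG56 promoter only with Renilla not read in this screen; 0% = Sendai virus plus DMSO and 100% = medium plus DMSO without virus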). The conditions noted are these: HEK293 RL24 IRF3 luciferase reporter, at 10 µM, stronger effect = higher value.
The nature of experiment [9]: inhibitors of poly I:C-induced TLR3 signaling, primary screen, cell-based, poly I:C stimulus, luciferase, 10K MLSCN set (AID 602277;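 active means inhibition of the reporter signal at or above 50%; inactive means inhibition below 50%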). To be noted: HEK293-TLR3 RL24 IRF3 luciferase reporter, at 10 µM, stronger effect = higher value. A general note: In a reporter assay the amount or activity of a reporter protein is the signal.
Experiment [10] has as its target Muscarinic acetylcholine receptor M4 (Homo sapiens) (UniProt P08173). In words: compounds altering M4/GIRK thallium flux, either direction, primary screen, M4 allosteric agonist project, cell-based, HEK293 M4/GIRK, BTC-AM (AID 625;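 active means fluorescence slope after compound addition differing from the mean of all tested samples at 99.7% confidence, mostly higher but some lower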;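 further: thallium influx through GIRK channels coupled to M4 in HEK293 cells with BTC-AM dye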). To be noted: at 10 µM, actives lie on both sides.
The nature of experiment [11]: inhibitors of Chlamydomonas gravitaxis, primary screen, whole organism, Chlamydomonas reinhardtii, WT vs cilia-less mutant, absorbance, 96-well (AID 463189;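 active means inhibition at or above 50% relative to wild type and mutant plate controls; inactive means inhibition below 50%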;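 further: 0% = wild type cc124 cells in DMSO and 100% = ciliumless bld1 mutant cells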). The conditions noted are these: OD600 absorbance, 2 days, at 10 µM, stronger effect = higher value.

Structures are written as SMILES. Calls of active or inactive are those of the source.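 How the source made its calls, unless noted: active means inhibition above 20% together with a positive visual image hit; inconclusive means visual image hit but inhibition not above 20%; inactive means no visual image hit.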

Alpha-2C adrenergic receptor (Homo sapiens), sequence (P18825 whole entry, looked up): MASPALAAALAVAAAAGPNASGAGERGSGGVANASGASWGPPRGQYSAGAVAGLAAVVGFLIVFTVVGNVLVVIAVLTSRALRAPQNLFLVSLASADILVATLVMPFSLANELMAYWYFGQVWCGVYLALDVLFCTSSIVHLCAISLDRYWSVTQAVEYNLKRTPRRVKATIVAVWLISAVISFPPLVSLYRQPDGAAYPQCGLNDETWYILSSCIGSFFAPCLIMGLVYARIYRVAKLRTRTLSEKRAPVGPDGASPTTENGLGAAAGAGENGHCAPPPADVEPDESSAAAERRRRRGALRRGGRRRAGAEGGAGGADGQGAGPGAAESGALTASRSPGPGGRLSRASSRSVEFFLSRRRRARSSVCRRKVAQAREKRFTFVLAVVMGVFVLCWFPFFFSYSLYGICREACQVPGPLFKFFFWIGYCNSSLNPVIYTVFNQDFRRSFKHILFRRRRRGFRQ
Muscarinic acetylcholine receptor M4 (Homo sapiens), sequence (P08173 whole entry, looked up): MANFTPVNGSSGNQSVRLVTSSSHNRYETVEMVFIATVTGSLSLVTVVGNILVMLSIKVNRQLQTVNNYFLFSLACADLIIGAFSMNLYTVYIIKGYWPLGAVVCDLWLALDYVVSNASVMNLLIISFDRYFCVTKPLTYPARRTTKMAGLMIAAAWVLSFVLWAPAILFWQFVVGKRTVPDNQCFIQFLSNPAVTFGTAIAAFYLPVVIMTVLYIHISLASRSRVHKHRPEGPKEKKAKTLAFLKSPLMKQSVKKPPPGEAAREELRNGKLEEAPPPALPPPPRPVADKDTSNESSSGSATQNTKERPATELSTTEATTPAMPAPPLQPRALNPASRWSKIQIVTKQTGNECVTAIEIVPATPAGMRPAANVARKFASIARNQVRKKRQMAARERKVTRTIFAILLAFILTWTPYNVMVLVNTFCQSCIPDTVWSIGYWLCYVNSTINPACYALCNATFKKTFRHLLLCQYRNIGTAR
Voltage-gated potassium channel subunit beta-2 (Rattus norvegicus), sequence (P62483 whole entry, looked up): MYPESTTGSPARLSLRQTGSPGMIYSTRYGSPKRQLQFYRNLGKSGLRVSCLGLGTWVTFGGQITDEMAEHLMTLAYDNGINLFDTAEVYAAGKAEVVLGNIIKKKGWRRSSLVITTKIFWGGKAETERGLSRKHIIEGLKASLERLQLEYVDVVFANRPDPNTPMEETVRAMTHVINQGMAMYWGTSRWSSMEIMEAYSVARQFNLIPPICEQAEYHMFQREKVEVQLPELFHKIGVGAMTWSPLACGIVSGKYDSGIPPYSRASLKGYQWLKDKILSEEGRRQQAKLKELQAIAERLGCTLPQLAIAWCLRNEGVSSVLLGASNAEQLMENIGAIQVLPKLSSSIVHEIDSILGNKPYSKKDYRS

In experiment [1], `O=C(O)Cn1cc(C(=O)c2ccccc2)c2ccccc21` displayed a cell count of 389. Further, the inhibition in [1] was -3.3% (inactive); in [3] it was -22.1% (inactive); in [8], 9.27% (inactive); in experiment [9] it was 23% (inactive). Moreover, the inhibition of aggregation in experiment [2] is 16.7% (inactive). Moreover, the figures for the nuclei count in [2] and in experiment [3] were 89.2% and 104%, respectively. The fluorescence slope in experiment [4] was -0.352 (inactive). In addition, in experiment [5], the NADPH fluorescence slope is 1.2e-06 (inactive). The slope in [6] is 0.00605 (inactive). Besides, in experiment [7], the call was inactive.

In the case of `CCOC(=O)C(O)(c1ccc(N(CC)C(=O)OC)cc1)C(F)(F)F` (stereo not drawn), the cell count in experiment [1] was determined as 614. Moreover, the inhibition in experiment [1] was -6.1% (inactive); in experiment [3], -140% (inactive); in [8] it was 13.7% (inactive); in experiment [9] it was 13.7% (inactive). Besides, the inhibition of aggregation in experiment [2] is -9.5% (inactive). For the same compound, the values for the nuclei count in experiment [2] and in experiment [3] were 91.2% and 111%, respectively. Besides, the values for the fluorescence slope in experiment [4] and in [10] were -0.425 (inactive) and 0.00401 (inactive), respectively. Moreover, the NADPH fluorescence slope in experiment [5] is -0.000455 (inactive).

The compound `CNP1(NC)=NC(C(F)(F)F)=NC(C(F)(F)F)=N1` registered a cell count in [1] of 338. Besides, the inhibition is -24% (inactive) in [1], -0.4% (inactive) in experiment [3], -2.73% (inactive) in experiment [8] and 97.8% (active) in experiment [9]. Moreover, the inhibition of aggregation in [2] is 6.8% (inactive). The nuclei count in experiment [2] was 112%; in experiment [3], 89.8%. Also, the fluorescence slope in experiment [4] was -0.447 (inactive). In addition, in [5], the NADPH fluorescence slope is -3.2e-05 (inactive). For the same compound, the slope in [6] was 0.00454 (inactive). Also, in experiment [7], the call was inactive.

In turn, `CC(=NCc1cccnc1)c1c(O)n(Cc2ccccc2)c(=O)[nH]c1=O` registered a cell count in experiment [1] of 421. The inhibition in experiment [1] was 1.2% (inactive); in experiment [3] it was -174% (inactive); in [8], 9.01% (inactive); in experiment [9], 3.95% (inactive). Further, the inhibition of aggregation in experiment [2] was -11.9% (inactive). Further, the nuclei count in experiment [2] is 120%; in experiment [3] it was 126%. Moreover, the fluorescence slope in [4] was -0.492 (inactive); in experiment [10], 0.0065 (inactive). Also, in experiment [5], the NADPH fluorescence slope is 0.000113 (inactive).

On to `CCOC(=O)C1=C(N)OC(C)=C(C(=O)OCCOC)C12C(=O)Nc1ccccc12` (stereo not drawn), for which the cell count in [1] came to 336. The inhibition in experiment [1] is 4.8% (inactive); in [3], -113% (inactive); in experiment [8], 19.8% (inactive); in experiment [9], 32% (inactive). In addition, the inhibition of aggregation in experiment [2] was -0.2% (inactive). In addition, the nuclei count in experiment [2] worked out at 91.4%; in experiment [3], 97%. In addition, the fluorescence slope in [4] was -0.454 (inactive). Also, the NADPH fluorescence slope in [5] is -0.000189 (active). Moreover, in experiment [6], the slope was 0.00493 (inactive). Moreover, the outcome in experiment [7] was inactive.

`Cn1c(C(=O)N2CCC3(CC2)OCCO3)cc2c(=O)n(C)c3ccccc3c21` came in with a cell count in experiment [1] of 551. Further, the inhibition in [1] is -0.2% (inactive); in experiment [3] it was -17.8% (inactive); in [8], 13.8% (inactive); in experiment [9], 20.5% (inactive). Further, the inhibition of aggregation in experiment [2] was 26.7% (inactive). The values for the nuclei count in [2] and in experiment [3] were 104% and 125%, respectively. In addition, the fluorescence slope in experiment [4] was -0.522 (inactive); in [10], 0.00705 (inactive). The NADPH fluorescence slope in experiment [5] was -5.9e-06 (inactive).

Take `CCCCn1c(O)c(C(C)=Nc2cccc(C(=O)O)c2)c(=O)[nH]c1=O`: the cell count in [1] amounted to 278. Further, the inhibition is 6.8% (inactive) in [1], -151% (inactive) in experiment [3], 4.58% (inactive) in experiment [8] and 3.8% (inactive) in experiment [9]. Besides, the inhibition of aggregation in experiment [2] is 4.7% (inactive). Besides, the nuclei count turned out to be 75.2% in experiment [2] and 199% in experiment [3]. For the same compound, the fluorescence slope in experiment [4] was -0.604 (inactive); in experiment [10], 0.00369 (inactive). Further, the NADPH fluorescence slope in experiment [5] was 2.7e-05 (inactive).

Turning to `O=C1OCCC1NC1=NCCC1` (stereo not drawn), the cell count in experiment [1] amounted to 571. Moreover, the inhibition in experiment [1] is -9.6% (inactive); in [3], -16.4% (inactive); in experiment [8] it was -0.849% (inactive); in experiment [9], 13.5% (inactive). The inhibition of aggregation in experiment [2] was -1.8% (inactive). The nuclei count in [2] amounted to 106%; in [3] it was 101%. Besides, in experiment [4], the fluorescence slope was -0.45 (inactive). The NADPH fluorescence slope in [5] is -5e-05 (inactive). The slope in experiment [6] is 0.00554 (inactive).

Compound `CCC(=NCCCN1CCOCC1)c1c(O)n(Cc2ccccc2)c(=O)[nH]c1=O` registered a cell count in experiment [1] of 481. Moreover, the inhibition in experiment [1] is 0.8% (inactive); in [3], -36.6% (inactive); in experiment [8], -4.98% (inactive); in [9], 1.2% (inactive). In addition, the inhibition of aggregation in experiment [2] was 8.2% (inactive). In addition, the nuclei count in [2] is 101%; in [3] it was 167%. Further, the fluorescence slope in experiment [4] is -0.629 (inactive). Also, the NADPH fluorescence slope in experiment [5] was -2.2e-05 (inactive). Moreover, the slope in [6] is 0.00745 (inactive).

Compound `O=C(O)c1nonc1-c1nonc1C(=O)O` displayed a cell count in [1] of 195. Also, the inhibition in [1] was -1.9% (inactive); in experiment [3] it was -27.8% (inactive); in experiment [8] it was 17.8% (inactive); in experiment [9], 15.2% (inactive). The inhibition of aggregation in experiment [2] is 14.6% (inactive). The nuclei count came out at 99.5% in [2] and 104% in experiment [3]. Moreover, the figures for the fluorescence slope in experiment [4] and in experiment [10] were -0.641 (inactive) and 0.00379 (inactive), respectively. Moreover, the NADPH fluorescence slope in experiment [5] is -1.4e-05 (inactive).

For the compound `O=C1C2CCCN2C(c2ccc(Cl)c(Cl)c2)N1c1ccccn1` (stereo not drawn), the cell count in [1] is 499. The inhibition in [1] was -2.1% (inactive); in experiment [3] it was 17.4% (inactive); in experiment [8], 17.8% (inactive); in [9], 12.7% (inactive). Besides, in [2], the inhibition of aggregation is 0.2% (inactive). Moreover, the nuclei count in experiment [2] was determined as 98.4%; in [3] it was 101%. Besides, the fluorescence slope in [4] was -0.552 (inactive); in experiment [10] it was 0.00578 (inactive). Also, the NADPH fluorescence slope in experiment [5] is -4e-05 (inactive).

With `COc1ccc(OC)c(C2=NOC(C(=O)N3CCC4(CC3)OCCO4)C2)c1` (stereo not drawn), in [1], the cell count was 789. Further, the inhibition in experiment [1] was -17.7% (inactive); in experiment [3] it was -52.4% (inactive); in experiment [8] it was 10.6% (inactive); in experiment [9], 17% (inactive). Also, the inhibition of aggregation in [2] is 4% (inactive). Also, the nuclei count stood at 84.6% in experiment [2] and 77.7% in experiment [3]. Also, the figures for the fluorescence slope in experiment [4] and in experiment [10] were -0.234 (inactive) and 0.00835 (inactive), respectively. Also, in experiment [5], the NADPH fluorescence slope was -6.7e-06 (inactive).

As for `COc1ccc(CCN)cc1O`, in experiment [11], the inhibition was 4.96% (inactive).

On to `N#Cc1ccccc1Cn1cc(C(=O)c2ccco2)c2ccccc21`, for which the cell count in experiment [1] came to 353. Moreover, the inhibition is 6% (inactive) in experiment [1], -3.7% (inactive) in [3], 16.6% (inactive) in [8] and 15.1% (inactive) in [9]. In addition, in experiment [2], the inhibition of aggregation was 23.1% (inactive). In addition, the nuclei count in experiment [2] worked out at 76.5%; in experiment [3], 80.5%. For the same compound, the fluorescence slope is -0.254 (inactive) in experiment [4] and 0.00586 (inactive) in experiment [10]. For the same compound, in experiment [5], the NADPH fluorescence slope is -2.3e-05 (inactive).

`O=C(Cn1c2c(c(-c3ccccc3Cl)cc1=O)CCC2)N1CCC2(CC1)OCCO2` displayed a cell count in experiment [1] of 861. The inhibition in [1] was -5% (inactive); in experiment [3], -175% (inactive); in experiment [8], -8.12% (inactive); in experiment [9] it was -12.2% (inactive). In addition, the inhibition of aggregation in [2] is -9% (inactive). Further, the nuclei count in experiment [2] was found to be 107%; in [3] it was 125%. Also, the figures for the fluorescence slope in experiment [4] and in experiment [10] were -0.605 (inactive) and 0.00803 (inactive), respectively. Moreover, the NADPH fluorescence slope in experiment [5] is 9.7e-06 (inactive).
